DT40 TDP1 no CPT: qHTS for Inhibitors of human tyrosyl-DNA phosphodiesterase 1 (TDP1): qHTS in cells in absence of CPT; DT40 Tdp1-/- hTDP1 cells, no CPT, ATP luminescence, 48 h; Potency, µM (titrated, usually from 46.2 µM), for the others: at the top dose activity change, negative = growth inhibition, most hits filed as inhibitors; actives 15% (n = 420,000); AID 686978, 2013; note: potency is the fitted concentration of half-maximal effect; nearly all actives have a fitted effect of over 55% in size
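Chicken DT40 Tdp1-/- cells complemented with human TDP1, screened without camptothecin (DMSO vehicle only), 400 cells/well. Compounds pin-transferred, cells incubated at 37 °C for at least 48 hr. Growth read as ATP-dependent luminescence (CellTiter-Glo, 30 min at RT).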
DT40 TDP1 CPT: DT40-hTDP1 cell growth loss with CPT; actives 12% (n = 420,000); chicken DT40 Tdp1-/-;hTDP1 cells + 20 nM CPT, ATP luminescence, 48 h; Potency, µM (titrated, usually from 46.2 µM), for the others: at the highest dose activity change, negative = growth inhibition, most hits filed as inhibitors; note: potency is the fitted concentration of half-maximal effect; nearly all actives have a fitted effect of over 55% in size
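Chicken DT40 Tdp1-/- cells stably complemented with human TDP1 were seeded at 400 cells/well in medium containing 20 nM camptothecin, exposed to pin-transferred compounds, and grown at 37 °C for at least 48 hr. Viability was read as ATP luminescence.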
TDP1 inh: blocks human tyrosyl-DNA phosphodiesterase 1; recombinant TDP1, AlphaScreen DNA substrate cleavage; Q9NUW8; Potency, µM (titrated, usually from 130 µM), without a hit: at the top dose activity change, negative = inhibition, actives largely listed as inhibitors; actives 0.28% (n = 350,000); note: potency is the fitted concentration of half-maximal effect; nearly all actives have a fitted effect of over 40% in size
Target sequence (Q9NUW8 whole entry, looked up): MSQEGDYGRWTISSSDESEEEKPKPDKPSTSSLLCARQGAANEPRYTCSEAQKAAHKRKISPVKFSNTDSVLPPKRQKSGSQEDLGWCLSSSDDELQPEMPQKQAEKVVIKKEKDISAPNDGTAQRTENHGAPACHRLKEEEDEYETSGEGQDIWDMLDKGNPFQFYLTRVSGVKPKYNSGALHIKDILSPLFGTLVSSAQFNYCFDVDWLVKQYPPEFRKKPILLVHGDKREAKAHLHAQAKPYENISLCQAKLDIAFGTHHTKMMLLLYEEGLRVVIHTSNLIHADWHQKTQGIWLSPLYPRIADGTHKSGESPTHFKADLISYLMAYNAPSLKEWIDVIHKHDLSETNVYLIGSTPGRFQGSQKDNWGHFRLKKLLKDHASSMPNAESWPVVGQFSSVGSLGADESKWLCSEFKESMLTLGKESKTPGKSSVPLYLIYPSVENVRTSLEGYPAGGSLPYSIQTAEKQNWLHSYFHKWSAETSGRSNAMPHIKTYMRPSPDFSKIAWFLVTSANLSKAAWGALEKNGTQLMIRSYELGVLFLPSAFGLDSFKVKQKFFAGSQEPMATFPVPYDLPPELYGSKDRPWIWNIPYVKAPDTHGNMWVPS
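Signal: AlphaScreen proximity between streptavidin donor and anti-FITC acceptor beads on intact substrate. Reaction: Tdp1 1 nM, substrate 15 nM final, 5 min RT after 15 min compound preincubation.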
ELG1 DNA repair: blocks ELG1-dependent DNA repair in HEK293T cells; HEK293T ELG1-luciferase reporter, luminescence, 16 h; DNA damage induced by 5-fluorouridine; Potency, µM (doses to about 46.1 µM), inactives show at the top dose activity change, negative = inhibition, most hits filed as inhibitors; actives 2.3% (n = 330,000); note: potency is the fitted concentration of half-maximal effect; nearly all actives have a fitted effect of over 55% in size
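HEK293T cells expressing luciferase-tagged ELG1 (2,000/well) received 5-Fluorouridine plus compound or DMSO for 16 hr at 37 °C. Luciferase was read by ONE-Glo luminescence after 30 min at room temperature.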
Giardia killer: Giardia lamblia killing; Giardia lamblia trophozoite viability; activity change, % at 7.66 µM, hits read low; actives 0.15% (n = 340,000); in the data active = activity change below about -80%; inconclusive = between about -30% and that limit;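 note: parasites exposed to compound for two days anaerobically before the ATP read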
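Luminescent ATP signal served as the viability read-out, measured 15-30 min after adding ATP detection reagent to trophozoites that had been incubated with compounds for 48 hrs at 37 deg C anaerobically at 100 cells/well.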
IL1B secr inh: inhibitors of inflammasome signaling (IL-1 beta secretion) | THP-1 LPS/ATP IL-1B secretion, AlphaLISA, 16 h; active compounds read low | activity change, % at 57.5 µM | actives 4.7% (n = 360,000) | AID 743279; in the data active = activity change below about -50%; inconclusive = mostly about -30% to -49%
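THP-1 cells pretreated 1 hr with compounds (up to 57.5 uM final), then stimulated with LPS (250 ng/mL final) plus ATP (1.25 mM final); secreted IL-1B measured by AlphaLISA after 16 hr, decreased signal indicating inhibition.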
Numbers without * were called inactive; u = inconclusive; x = not tested or not shown; [ ] = remark or other dose. Compounds with a hit are over-represented: about 19% of the library has one in this group of screens. Unless noted, calls come from the whole dose curve; as a rule, active = well fitted curve in the direction sought with a large enough effect; inconclusive = small, poorly fitted or top-dose-only effect, or another doubt; inactive = no such curve, though single readings can be large; an effect the other way counts as inactive or inconclusive. % is set by controls: 0 for no effect and ±100 for the full control effect.

SMILES	DT40 TDP1 no CPT	DT40 TDP1 CPT	TDP1 inh	ELG1 DNA repair	Giardia killer	IL1B secr inh
O=C(CCCn1c(=S)[nH]c2ccc(Br)cc2c1=O)NCc1ccccn1	u	u	-2.3%	-2.0%	23.4	0.0
CCOC(=O)c1cc2c(ccn2C)n1CC(=O)N(C)C	15.7%	2.5%	2.6%	2.7%	1.1	14.7
COc1cc(C2CC(=O)Oc3c2c(=O)[nH]c2ccccc32)cc(OC)c1OC (stereo unspecified)	x	x	-0.6%	x	x	x
COc1cc(CN(C)CC2CCCN(CCc3cccc(C(F)(F)F)c3)C2)ccc1O (stereo unspecified)	23.1µM*	u	x	-0.2%	11.8	u
N#CCCn1c(=O)c(-c2ccccc2)nc2cnc(Oc3ccccc3)nc21	u	10.2%	x	x	x	x
Cc1ccc(-n2ncc3c(N4CCCC4)ncnc32)c(C)c1	-7.8%	-3.5%	9.8%	1.4%	6.1	0.0
Cc1ccc(NC(=S)NC(=O)C2CCCC2)cc1C	u	u	-6.3%	u	-10.3	5.7
COc1ccc(CCNC(=O)c2ccc(CS(=O)(=O)Cc3cccc(C)c3)o2)cc1OC	11.6µM*	20.6µM*	2.9%	23.1µM*	-19.9	-10.2
COc1ccc(-c2c(C#Cc3ccsc3)c3cc(-c4ccc(C(N)=O)cc4)ccc3n2C)cc1	u	23.1µM*	0.0%	-14.0%	-4.6	-6.9
O=C(O)CCn1cc(/C=C/C(=O)c2ccc(Cl)cc2)c(-c2ccc(Br)cc2)n1	23.1µM*	16.4µM*	5.5%	u	-2.6	-92.8*
COc1ccccc1C(=O)Nc1ccnn1C1CCN(Cc2ccc3nonc3c2)CC1	u	u	2.4%	u	-13.1	0.0
O=C(CN(c1ccccc1)S(=O)(=O)c1ccccc1[N+](=O)[O-])Nc1ccccc1C(=O)N1CCOCC1	u	1.3%	3.7%	13.0%	-6.4	-4.1
Cc1ccc(-c2ccc(/C=C3\C(=O)ON=C3c3ccccc3)o2)c([N+](=O)[O-])c1	16.4µM*	8.2µM*	5.2%	u	0.2	-107.3*
COc1ccc(CCn2c(=N)c(C(=O)NCc3ccco3)cc3c(=O)n4ccccc4nc32)cc1	23.1µM*	u	-7.8%	16.4µM*	13.3	-53.6*
CC1CN(S(=O)(=O)c2cccc(C(=O)Nc3ccccc3N3CCCC3)c2)CC(C)O1 (stereo unspecified)	11.6µM*	u	-5.7%	-9.6%	25.5	-1.6
CCN(CC)S(=O)(=O)c1cccc(C(=O)N[C@H](C(=O)NCc2ccc(Cl)cc2)C(C)C)c1	14.6µM*	23.1µM*	-4.0%	u	-2.7	-22.5
C=CCn1c(CCC(=O)O)ccc1-c1ccccc1	u	-9.1%	5.4%	-1.7%	-17.2	-77.2*
CCCC(=O)N(Cc1cc(=O)[nH]c2ccccc12)c1cccc(C)c1	u	-12.6%	x	-16.9%	-11.5	-9.8
CCOC(=O)c1cc2c(c(-c3cccc(-c4cc5ccccc5o4)c3)n1)[C@@H](CCO)N(S(=O)C(C)(C)C)C2 (stereo partly specified)	u	-20.0%	x	x	x	-14.7
CC(C)(O)C(=O)NNC(=S)Nc1cccc(C(F)(F)F)c1	8.8%	-21.8%	-2.5%	3.4%	-23.0	-9.7
COc1ccc2c3c(ccc2c1)C(=O)/C(=C/O)CC3	16.4µM*	u	x	x	10.6	54.4
COc1ccc(Cc2nc3ccc(C(=O)NC4CCOC4)cc3o2)cc1OC (stereo unspecified)	u	11.6µM*	x	x	x	2.4
CCOc1ccc(NC(=O)Nc2ccc3nccnc3c2)cc1	14.6µM*	u	2.1%	u	-2.6	-13.1
Cc1ccc(C(=O)Nc2ccc(C(F)(F)F)n(C)c2=O)cc1	-7.4%	-16.2%	0.0%	u	-7.2	34.9
CSC1=NC2(CCN(C(=O)NC3CCCCC3)CC2)N=C1c1ccc(C)c(C)c1	-2.6%	-9.0%	1.1%	x	x	x
O=C(Nc1ccccc1Cc1ccccc1)c1ccccc1NS(=O)(=O)c1ccc(Cl)s1	3.66µM*	4.61µM*	-2.7%	u	-2.8	-25.6
